Assay outcomes (PubChem BioAssay)
Only some compounds are listed: those with a hit (about 11% of all), similar ones and a draw of the others.
12-hLO inh – 12-hLO (ALOX12) enzyme inhibition | P18054 | purified 12-hLO, xylenol orange hydroperoxide absorbance | Potency, µM (top dose mostly 57.1 µM), usual class: inhibitors | 150,000 tested, 0.12% active | AID 1452; also: nearly all actives have a fitted effect of over 55% in size
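Purified human 12hLO (150 nM final) was preincubated with compounds for 15 min at room temperature in 25 mM Hepes pH 7.0, 0.01% Triton X-100, then reacted with 40 uM arachidonic acid for 30 min. Hydroperoxide was detected with ferrous iron/xylenol orange.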
IMPase Li inh – cell-permeable IMPase inhibitors with lithium potentiation. AID 1457. Potency, µM (highest dose often 59.4 µM), most hits filed as inhibitors. CHO-M1 cells, IP1 TR-FRET (IP-One), carbachol + lithium. 210,000 tested, 0.35% active;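 also: IP1 builds up when IMPase is blocked and the TR-FRET signal falls; nearly all actives have a fitted effect of over 50% in size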
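Steps: plate 2000 CHO-M1 cells per well and culture 16–30 h; add compound and lithium; incubate 30 min, 37C; add d2-IP1 tracer and Eu cryptate anti-IP1 antibody in lysis buffer; read after 10 min at room temperature.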
ALDH1A1 inh – ALDH1A1 (human) enzyme inhibition; P00352; Purified ALDH1A1, NADH fluorescence, propionaldehyde substrate; Potency, µM (titrated, usually from 75.3 µM), most hits filed as inhibitors; 220,000 tested, 7.3% active; AID 1030; active = well fitted inhibition curve with a large enough effect, not every such curve was filed as active; inconclusive = small, poorly fitted or top-dose-only effect, or another doubt; inactive = no such curve, though single readings can be large or run the other way
Target sequence (P00352 whole entry, looked up): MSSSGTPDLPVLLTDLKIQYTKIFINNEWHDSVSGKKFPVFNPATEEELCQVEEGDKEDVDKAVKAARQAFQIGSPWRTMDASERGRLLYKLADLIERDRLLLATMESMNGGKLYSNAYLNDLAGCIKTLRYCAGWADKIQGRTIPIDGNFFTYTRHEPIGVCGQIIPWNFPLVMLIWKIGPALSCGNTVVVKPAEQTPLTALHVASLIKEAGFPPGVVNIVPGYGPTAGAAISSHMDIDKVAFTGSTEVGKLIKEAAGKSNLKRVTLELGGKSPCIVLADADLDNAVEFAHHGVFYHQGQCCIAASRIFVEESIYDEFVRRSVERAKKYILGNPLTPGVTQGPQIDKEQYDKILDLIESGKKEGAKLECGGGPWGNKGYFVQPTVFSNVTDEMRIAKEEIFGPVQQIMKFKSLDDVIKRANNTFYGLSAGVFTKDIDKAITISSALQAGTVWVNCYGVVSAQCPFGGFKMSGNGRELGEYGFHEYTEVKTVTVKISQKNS
IMPase cell inh – IMPase inhibition in cells; P97697; CHO-M1 cells, IP1 accumulation, HTRF TR-FRET ratio; inhibition (IP1 accumulation), % at 46.1 µM; 120,000 tested, under 10 active; active = well fitted curve in the direction sought with a large enough effect in the signal ratio, not every such curve was filed as active; inconclusive = small, poorly fitted or top-dose-only effect, or a change in a side signal; inactive = no such curve, though single readings can be large or run the other way; the % refers to the signal ratio;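 also: cells stimulated with carbachol in lithium chloride buffer; higher means more IMPase inhibition seen as more IP1 and lower FRET ratio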
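Cellular IMPase inhibition is scored as a rise in cytosolic IP1, detected by competitive TR-FRET between d2-labelled IP1 and a europium anti-IP1 antibody. M1-expressing CHO cells were stimulated with carbachol for 30 min at 37C, with lithium (50 mM LiCl) present in the buffer.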
HPGD inh – HPGD (human) dehydrogenase inhibition; Potency, µM, hits mostly inhibitors; 150,000 tested, 4.3% active; purified HPGD, NADH fluorescence kinetic, PGE2 substrate; active = well fitted inhibition curve with a large enough effect, not every such curve was filed as active; inconclusive = small, poorly fitted or top-dose-only effect, or another doubt; inactive = no such curve, though single readings can be large or run the other way
Target sequence (P15428 whole entry, looked up): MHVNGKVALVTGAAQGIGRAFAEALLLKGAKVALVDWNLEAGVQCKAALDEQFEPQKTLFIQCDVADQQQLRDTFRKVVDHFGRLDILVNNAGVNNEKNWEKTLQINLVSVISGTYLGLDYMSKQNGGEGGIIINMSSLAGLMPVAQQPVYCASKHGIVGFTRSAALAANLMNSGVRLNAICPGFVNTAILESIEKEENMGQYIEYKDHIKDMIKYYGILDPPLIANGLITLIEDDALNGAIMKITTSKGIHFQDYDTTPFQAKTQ
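NADH formation kinetics: reaction with 30 uM PGE2 and 1 mM NAD+ (final), 20 nM enzyme, Tris-HCl pH 8 with Tween 20, after 15 min compound preincubation at room temperature. Fluorescence change, last versus first of five reads.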
PNC assembly inh – perinucleolar compartment assembly inhibition. PC3M PTB-GFP, PNC prevalence imaging, 16 h; stronger effect = lower value. activity change (PNC), negative = inhibition, % at 10 µM. 140,000 tested, 3.1% active. AID 2417;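 active = readout at or below -70, meaning at least 70% loss of cells showing the perinucleolar compartment, a nuclear body marking cancer cells; inconclusive = readout between -30 and a set limit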
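Read-out is percentage of cells bearing a perinucleolar compartment, from automated 20x imaging of fixed, Hoechst-stained PC3M PTB-GFP cells. Cells were seeded 4 h, then exposed 16 h to compound (23 nl of library stock) in duplicate plates.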
Hits are given with their value; – = inactive; ? = inconclusive; · = no result given; [ ] = dose if it differs, or a comment. Unless noted, calls follow the shape of the dose curve; as a rule, active = well fitted curve in the direction sought with a large enough effect; inconclusive = small, poorly fitted or top-dose-only effect, or another doubt; inactive = no such curve, though single readings can be large; an effect the other way counts as inactive or inconclusive.

SMILES | 12-hLO inh | IMPase Li inh | ALDH1A1 inh | IMPase cell inh | HPGD inh | PNC assembly inh
O=C1C(Cl)=C(NCCCN2CCOCC2)C(=O)N1CCc1ccccc1 | – | – | 7.94µM | – | – | –
O=C(NCCN1CCOCC1)C1CCN(S(=O)(=O)N2CCCCC2)CC1 | – | – | ? | – | – | –
Fc1ccc(CSc2nc3ncccc3[nH]2)cc1 | – | – | – | – | – | –
N#C/C(=C1\C(=O)Nc2c(Cl)cc(Cl)cc21)c1nnc2n1CCCCC2 | – | – | 3.55µM | – | – | ?
COc1cc(CNCCc2c[nH]c3ccccc23)ccc1OCc1ccc(F)cc1 | – | – | – | – | – | –
Cc1cc(N2CCN(C/C=C/c3ccccc3)CC2)n2ncnc2n1 | – | – | – | – | 28µM | –
COC(=O)c1ccc(CSc2ncnc3c2nnn3-c2ccc(F)cc2)o1 | – | – | – | – | 7.1µM | –
N#CC1=C(C2CC2)CC(c2ccccc2)C(C#N)=C1N (centres undefined) | ? | – | ? | – | – | –
COc1ccc(OC)c(NC(=O)N2c3ccccc3Sc3ccccc32)c1 | · | · | · | – | · | ·
CCOC(=O)c1ccccc1NC(=S)N1CC(C)CC(C)C1 (centres undefined) | – | – | 25.1µM | – | – | ?
CCn1c(=NC(=O)CN2C(=O)CCC2=O)sc2c(C)cc(C)cc21 | – | – | – | – | 14.1µM | –
COc1ccccc1NC(=O)Cn1nc(C(F)(F)F)c2c1CCCC2 | – | – | – | – | – | –
O=C(CSc1nnnn1C1CCCC1)NCc1ccc2c(c1)OCO2 | – | – | 20µM | – | – | ?
O=C(NCc1ccco1)C(c1ccco1)N(Cc1cccs1)C(=O)Cn1nnc2ccccc21 (centres undefined) | – | – | 14µM | –[0.0738 µM] | – | –
Cc1cc(/C=C2/C(=N)N3C(=NC2=O)SN=C3S(C)(=O)=O)c(C)n1-c1ccc(F)cc1 | · | – | 28µM | · | · | ·
CCN(CC)c1ccc(CNc2ccc(Br)cn2)cc1 | – | – | 7.1µM | – | – | –
Cc1ccc(Sc2c(C)nn(C(=O)COc3ccccc3Br)c2C)cc1 | · | · | · | – | · | ·
COC(=O)CCC(=O)COc1ccc(OC)cc1C#N | – | · | – | – | · | –
C=CCNC(=O)c1sc(=S)n(-c2ccc(C(=O)OCC)cc2)c1N | – | – | 13µM | – | 16µM | –
Cc1cccc(N2CCN(C(=O)CCn3c(=O)[nH]c4ccccc4c3=O)CC2)c1C | – | – | – | – | – | –
CO[C@H]1COC(=O)CCC[C@@H](C)[C@H](OC)COC(=O)[C@H]2CCCN2C(=O)C/C=C\[C@@H]1C | · | · | –[13.5 µM] | · | · | ·
CCC(=O)Nc1ccc(Br)cn1 | · | – | – | · | · | ·
CC(C)(C)C(=O)NC(=S)NNC(=O)c1sc2ccccc2c1Cl | – | – | ? | – | – | -112.5
CCCCOc1ccc(-c2nc(-c3cccnc3)no2)cc1 | – | – | – | – | – | ?
Cc1ccc(C2c3c(oc4cc(C)c(C)cc4c3=O)C(=O)N2CCCN2CCOCC2)cc1 (centres undefined) | – | – | 11.2µM | – | – | –
SMILES | 12-hLO inh | IMPase Li inh | ALDH1A1 inh | IMPase cell inh | HPGD inh | PNC assembly inh
CC(C)CCOc1ccc(C(=O)O)cc1 | – | – | – | – | – | ?
c1ccc(-c2cc(N3CCOCC3)nc(-c3ccccc3)n2)cc1 | – | – | – | – | – | -83
COC(=O)c1ccc(CC(=O)c2ccc(O)cc2O)o1 | – | – | ? | ? | 31.6µM | –
CC(=O)Oc1ccc2c(c1OC(C)=O)OCC1(O)Cc3c(cc(OC(C)=O)c(OC(C)=O)c3OC(C)=O)C21 (centres undefined) | – | – | – | · | – | ·
O=c1oc2ccccc2c(O)c1CN1CCCCC1 | – | – | 14µM | – | – | –
CC(=O)c1ccc(N2CCN(C(=O)c3cc(-c4cccnc4)nc4ccc(Br)cc34)CC2)cc1 | · | – | – | · | · | ·
CCOc1ccc(NC(=O)C2CCCN(S(=O)(=O)c3ccc(Br)s3)C2)cc1 (centres undefined) | · | · | · | – | · | ·
COc1cc(/C=C2\SC(=S)N(CC(=O)Nc3ccccn3)C2=O)cc(OC)c1OC | – | – | ? | – | – | –
Cc1ccc2c(c1)CCCN2C(=O)c1ccoc1C | – | – | ? | – | – | –
C[N@@+]1(Cc2ccc(Cl)c(Cl)c2)CCC[C@@H]1c1ccc[n+](Cc2ccc(Cl)c(Cl)c2)c1 | –[11.4 µM] | – | –[13.5 µM] | · | – | ·
Cc1nc(N2CCC(C)CC2)c2oc3ccccc3c2n1 | – | – | ? | – | – | –
CCCCn1c(=O)[nH]c2ccccc21 | – | – | – | – | – | –
O=C(O)c1ccc(NS(=O)(=O)Cc2ccccc2)cc1 | –[11.4 µM] | – | –[13.5 µM] | · | – | ·
Oc1[nH]c2ccccc2c1N=NC(=S)NCC1CCCO1 (centres undefined) | – | – | – | – | ? | ?
O=C(COC(=O)CCC(=O)c1cccs1)Nc1cccc(S(=O)(=O)N2CCOCC2)c1 | – | – | – | – | – | ?
COC(=O)c1c(NC(=O)c2nc3nc(C)cc(C(F)F)n3n2)sc2c1CCC2 | – | – | 12.6µM | – | – | –
COC(=O)c1ccccc1S(=O)(=O)N1CCc2nc(-c3ccc(OC)cc3C)c3c(c2C1)CO[C@@H](c1ccccc1)C3 | –[11.4 µM] | – | 4µM | · | – | ·
O=C(NC1CCCCC1)c1cc2nc3c(c(C(F)(F)F)n2n1)CCCC3 | – | – | ? | – | 28µM | –
CCN(CC)S(=O)(=O)c1cccc(NC(=O)c2ccccc2Br)c1 | · | – | 11.2µM | · | · | ·
CCc1nn(-c2ccccc2)c2nc(-c3ccc(O)cc3)c3cc(OC)c(OC)cc3c12 | · | · | · | – | · | ·
O=S(=O)(/N=S1/CC=CCN1S(=O)(=O)c1ccccc1)c1ccccc1 (centres undefined) | – | – | 2µM | – | 7.9µM | ?
CCOc1ccc2c(c1)nc(SCC(=O)c1ccc(Br)s1)n2C | ? | ? | 18µM | ? | ? | –
Cc1ccc(S(=O)(=O)Nc2ccc3c(c2)c(C(=O)OC(C)C)c(C)n3S(=O)(=O)c2ccc(C)cc2)cc1 | · | · | · | – | · | ·
CN(C)c1ccc(-c2cncnc2Nc2ccccc2)cc1 | · | – | 25µM | · | · | ·
Cc1cccc(C)c1N=C1NN=C(c2ccccc2F)CS1 | – | · | – | – | · | –
SMILES | 12-hLO inh | IMPase Li inh | ALDH1A1 inh | IMPase cell inh | HPGD inh | PNC assembly inh
Brc1cccc2sc(N3CCCC3)nc12 | · | – | – | · | · | ·
O=c1c(-c2cccs2)nc2cnc(Oc3cccc(Cl)c3)nc2n1C[C@H]1CCCO1 | – | – | ? | · | ? | ·
O=c1c(O)cccc2cc(O)c(O)c(O)c12 | – | – | 8.91µM | · | 5.01µM | ·
O=C1/C(=C/c2cccs2)COc2ccccc21 | – | – | – | – | 25.1µM | –
Cc1ccc2c(c1)CCCN2C(=O)c1cc2ccccc2oc1=O | – | – | 14.1µM | – | – | –
CCOC(=O)N1CCN(C(=O)CCl)CC1 | · | – | 0.562µM | · | · | ·
